Assay results taken from PubChem BioAssay (NCATS).
Results filed as inconclusive are left out. The source made the active and inactive calls. Calls come from the whole dose curve; as a rule, active = well fitted inhibition curve with a large enough effect; inconclusive = small, poorly fitted or top-dose-only effect; inactive = flat fitted curve, though single readings scatter.

These compounds were tested on TAB109 (assay: qHTS profiling for inhibitors of Plasmodium falciparum proliferation (AID 504749; note: nearly all actives have a fitted effect of over 60% in size;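 for activity, negative = inhibition: 0% = DMSO vehicle and full inhibition = artemisinin control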)). Settings: P. falciparum in erythrocytes, SYBR Green DNA, 72 h; series mostly up to 28.7 µM; activity, negative = inhibition: at the top concentration.
In short: (§1)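 P. falciparum-infected erythrocytes (0.3% parasitemia, 2.5% hematocrit final) were exposed to compounds for 72 h at 37 C in 5% CO2, then lysed with SYBR Green buffer overnight at room temperature; parasite DNA fluorescence was normalized to artemisinin and DMSO controls.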
Potency is the fitted concentration of half-maximal effect.

Compound	activity, negative = inhibition	Potency
Nc1nc(N)nc(-c2cc(Cl)ccc2Cl)n1	6.28% (inactive)	
CCCN[C@H]1CCc2nc(N)sc2C1	2.06% (inactive)	
CN(CCOc1ccc(CC2SC(=O)NC2=O)cc1)c1ccccn1 (stereo not drawn)	2.56% (inactive)	
CCCc1cc(C(N)=S)ccn1	10.9% (inactive)	
C[C@]12C=CC(=O)C=C1CC[C@@H]1[C@@H]2C(=O)C[C@@]2(C)[C@H]1CC[C@]2(O)C(=O)CO	1.47% (inactive)	
Nc1[nH]c(=O)ncc1F	11.6% [at 12.8 µM] (inactive)	
CC(C)(Sc1cc(C(C)(C)C)c(O)c(C(C)(C)C)c1)Sc1cc(C(C)(C)C)c(O)c(C(C)(C)C)c1	0.362% [at 12.8 µM] (inactive)	
N=C(N)c1ccc(OCCCCCOc2ccc(C(=N)N)cc2)cc1		1580 nM (active)

The compounds below were run on TAB113 in the same assay as above. Settings: P. falciparum in erythrocytes, SYBR Green DNA, 72 h; series mostly up to 28.7 µM; activity, negative = inhibition: at the top concentration.
In short: as §1

Compound	activity, negative = inhibition	Potency
Cn1nnc2c(C(N)=O)ncn2c1=O	12.1% (inactive)	
N[C@@H](C(=O)N[C@@H]1C(=O)N2C(C(=O)O)=C(Cl)CS[C@H]12)c1ccccc1	3.17% (inactive)	
O=P(O)(O)C(O)(Cc1cccnc1)P(=O)(O)O	4.04% (inactive)	
NCCCC(O)(P(=O)(O)O)P(=O)(O)O	9.61% (inactive)	
CC(C)(C#N)c1cc(Cn2cncn2)cc(C(C)(C)C#N)c1	6.66% (inactive)	
Cc1ccnc2c1NC(=O)c1cccnc1N2C1CC1	5.91% (inactive)	
O=C(O)c1cc(=O)[nH]c(=O)[nH]1	-4.65% (inactive)	
Cc1ncc([N+](=O)[O-])n1CCO	2.02% (inactive)	
CCN(C)C(=O)Oc1cccc([C@H](C)N(C)C)c1	11.9% (inactive)	
COc1cc(NCc2ccc3nc(N)nc(N)c3c2C)cc(OC)c1OC		2510 nM (active)
COc1cc([C@@H]2c3cc4c(cc3[C@H](O)[C@H]3COC(=O)[C@H]23)OCO4)cc(OC)c1OC		3160 nM (active)
C1CCC(C(CC2CCCCN2)C2CCCCC2)CC1 (stereo not drawn)		6310 nM (active)
COc1ccc2cc3[n+](cc2c1OC)CCc1cc2c(cc1-3)OCO2		1000 nM (active)
CCn1cc(C(=O)O)c(=O)c2cc(F)c(N3CCNCC3)nc21	-9.42% [at 12.8 µM] (inactive)	
CCOCC(O)COc1ccc(NC(=O)CC[S+](C)C)cc1 (stereo not drawn)	4.23% (inactive)	
COC(=O)Nc1nc2ccc(Sc3ccccc3)cc2[nH]1	7.55% [at 12.8 µM] (inactive)	
O=S(=O)(O)CCS	8.47% (inactive)	
CN(C)c1ccc(C(=C2C=CC(=[N+](C)C)C=C2)c2ccc(N(C)C)cc2)cc1		355 nM (active)
CN1CCN(c2c(F)cc3c(=O)c(C(=O)O)cn(CCF)c3c2F)CC1	2.19% (inactive)	
NC(=O)N1c2ccccc2CC(=O)c2ccccc21	2.25% (inactive)	
Nc1nc(N)nc(-c2cc(Cl)ccc2Cl)n1	-0.251% (inactive)	
CCCN[C@H]1CCc2nc(N)sc2C1	-0.378% (inactive)	
CN(CCOc1ccc(CC2SC(=O)NC2=O)cc1)c1ccccn1 (stereo not drawn)	11% (inactive)	
CCCc1cc(C(N)=S)ccn1	0.221% (inactive)	
Nc1[nH]c(=O)ncc1F	6.83% [at 12.8 µM] (inactive)	
CC(C)(Sc1cc(C(C)(C)C)c(O)c(C(C)(C)C)c1)Sc1cc(C(C)(C)C)c(O)c(C(C)(C)C)c1	8.75% [at 12.8 µM] (inactive)	
N=C(N)c1ccc(OCCCCCOc2ccc(C(=N)N)cc2)cc1		1410 nM (active)

The compounds below were run on TAB165 in the same assay as above. Settings: P. falciparum in erythrocytes, SYBR Green DNA, 72 h; series mostly up to 28.7 µM; activity, negative = inhibition: at the top concentration.
In short: as §1

Compound	activity, negative = inhibition	Potency
Cn1nnc2c(C(N)=O)ncn2c1=O	7.77% (inactive)	
N[C@@H](C(=O)N[C@@H]1C(=O)N2C(C(=O)O)=C(Cl)CS[C@H]12)c1ccccc1	13% (inactive)	
O=P(O)(O)C(O)(Cc1cccnc1)P(=O)(O)O	3.63% (inactive)	
NCCCC(O)(P(=O)(O)O)P(=O)(O)O	11.1% (inactive)	
CC(C)(C#N)c1cc(Cn2cncn2)cc(C(C)(C)C#N)c1	1.28% (inactive)	
Cc1ccnc2c1NC(=O)c1cccnc1N2C1CC1	-0.327% (inactive)	
O=C(O)c1cc(=O)[nH]c(=O)[nH]1	8.03% (inactive)	
Cc1ncc([N+](=O)[O-])n1CCO	4.78% (inactive)	
CCN(C)C(=O)Oc1cccc([C@H](C)N(C)C)c1	2.68% (inactive)	
COc1cc(NCc2ccc3nc(N)nc(N)c3c2C)cc(OC)c1OC		1120 nM (active)
COc1cc([C@@H]2c3cc4c(cc3[C@H](O)[C@H]3COC(=O)[C@H]23)OCO4)cc(OC)c1OC		2240 nM (active)
C1CCC(C(CC2CCCCN2)C2CCCCC2)CC1 (stereo not drawn)		10000 nM (active)
COc1ccc2cc3[n+](cc2c1OC)CCc1cc2c(cc1-3)OCO2		794 nM (active)
CCOCC(O)COc1ccc(NC(=O)CC[S+](C)C)cc1 (stereo not drawn)	12.9% (inactive)	
COC(=O)Nc1nc2ccc(Sc3ccccc3)cc2[nH]1	6.33% [at 12.8 µM] (inactive)	
CC(C)Cn1cnc2c(N)nc3ccccc3c21	-10.2% (inactive)	
O=S(=O)(O)CCS	4.19% (inactive)	
CN(C)c1ccc(C(=C2C=CC(=[N+](C)C)C=C2)c2ccc(N(C)C)cc2)cc1		251 nM (active)
CN1CCN(c2c(F)cc3c(=O)c(C(=O)O)cn(CCF)c3c2F)CC1	-0.487% (inactive)	
NC(=O)N1c2ccccc2CC(=O)c2ccccc21	2.36% (inactive)	
Nc1nc(N)nc(-c2cc(Cl)ccc2Cl)n1	4.78% (inactive)	
CCCN[C@H]1CCc2nc(N)sc2C1	0.137% (inactive)	
CN(CCOc1ccc(CC2SC(=O)NC2=O)cc1)c1ccccn1 (stereo not drawn)	-3.37% (inactive)	
CCCc1cc(C(N)=S)ccn1	-0.597% (inactive)	
C[C@]12C=CC(=O)C=C1CC[C@@H]1[C@@H]2C(=O)C[C@@]2(C)[C@H]1CC[C@]2(O)C(=O)CO	8.76% (inactive)	
Nc1[nH]c(=O)ncc1F	0.334% [at 12.8 µM] (inactive)	
CC(C)(Sc1cc(C(C)(C)C)c(O)c(C(C)(C)C)c1)Sc1cc(C(C)(C)C)c(O)c(C(C)(C)C)c1	-0.765% [at 12.8 µM] (inactive)	
N=C(N)c1ccc(OCCCCCOc2ccc(C(=N)N)cc2)cc1		501 nM (active)
